Source: PubChem BioAssay

Molecular target: Fibroblast growth factor 2 (Homo sapiens) (UniProt P09038)
Assay: basic fibroblast growth factor binding to printed compounds – biochemical, small-molecule microarray, 635/667 nm fluorescence, primary screen (AID 1133)
Details: FGF2, fluorescence 635/667, higher = more signal

Fibroblast growth factor 2 (Homo sapiens), sequence (P09038 whole entry, looked up): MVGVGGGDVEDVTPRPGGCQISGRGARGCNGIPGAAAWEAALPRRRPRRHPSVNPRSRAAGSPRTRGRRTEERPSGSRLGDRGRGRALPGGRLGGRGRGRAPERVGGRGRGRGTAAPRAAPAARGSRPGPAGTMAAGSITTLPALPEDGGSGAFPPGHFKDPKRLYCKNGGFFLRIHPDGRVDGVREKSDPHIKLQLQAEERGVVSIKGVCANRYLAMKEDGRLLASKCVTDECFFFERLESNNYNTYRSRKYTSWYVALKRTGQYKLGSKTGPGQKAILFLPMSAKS

Compound	composite z-score
O=C1[C@H]2[C@H]3[C@H](O)[C@H](O)CC(=NO[C@@H]4O[C@H](CO)[C@@H](O)[C@H](O)[C@H]4O)[C@@H]3CC[C@H]2C(=O)N1Cc1ccc2c(c1)OCO2	0.289
COC(=O)[C@H](C)NC(=O)[C@@H](C)CO	0.108
CC1CC/C=C\[C@H]2OC34C=CCN(Cn5nnc6ccccc65)C(=O)[C@H]3N(CCO)C(=O)[C@@H]4C2C(=O)O1 (stereo not given in full)	-1.35
O=C1CCCC2OC12C(O)CCc1ccccc1 (stereo not given)	0.268
CO[C@@H]1COC(=O)[C@H](C)NC(=O)[C@@H](C)COC(=O)CCC[C@H]1C	0.851
CCN1C(=O)[C@H]2[C@H]3[C@H](O)[C@H](O)CC(=NOC[C@@H](C)[C@H](OCc4ccccc4)C(C)C)[C@@H]3CC[C@H]2C1=O	-0.109
O=C1[C@H]2[C@H]3[C@H](O)[C@H](O)CC(=NOCc4ccccc4)[C@@H]3CC[C@H]2C(=O)N1C1CCCCC1	-0.45

Test system: not listed separately
Assay: JC-1 mitochondrial potential readout, lung cancer cells – cell-based, A549, JC-1 fluorescence, basal, 24 h, 100 nL, profiling panel (AID 1138);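 note: A549 lung adenocarcinoma cells under basal conditions with no added stimulus; test concentration not given here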
Details: higher = more signal

Compound	z-score
CCOC(=O)CCN1C(=O)[C@H]2[C@H]3[C@H](O)[C@H](O)CC(=NOC[C@@H](O)COCc4ccco4)[C@@H]3CC[C@H]2C1=O	0.928
COc1ccc([Si](C)(C)[C@H]2[C@H](CC(=O)N3CCC[C@H]3CO)O[C@@]3(C(=O)N(Cc4cccc(N5C(=O)COc6ccccc65)c4)c4ccccc43)[C@@H]2C)cc1	4.31
CC(=O)OC[C@H]1O[C@H](CCON=C(C)CCC(=O)OC[C@H]2O[C@H](C#Cc3ccccc3)C=C[C@@H]2Oc2ccc(C)cc2)C=C[C@@H]1OC(C)=O	-0.518
CCOC(=O)[C@H](CC(C)C)NC(=O)CCC1CC(OC(=O)NCc2cccc3ccccc23)CC2(CCCC(COC(=O)NCCN3CCOCC3)O2)O1 (stereo not given in full)	0.154
CN1C(=O)C2C=CC(C(O)C(c3ccccc3)c3ccccc3)N(NC(=O)OC(C)(C)C)C2C1=O (stereo not given)	-0.0852
Cc1cc2c(c(=O)o1)[C@H](O)[C@H]1O[C@H]1C2=O	-1.23
O=C(NN=C1C[C@@H](O)[C@@H](O)[C@@H]2[C@@H]3C(=O)N(c4cccc(Oc5ccccc5)c4)C(=O)[C@@H]3CC[C@@H]12)OCc1ccccc1	-0.0675
COC(=O)C1=CCC(c2cccc(Cl)c2)O1 (stereo not given)	-0.816
NC(=O)NCC#Cc1ccc2c(c1)[C@]1(C(=O)N2)[C@H](c2ccc(O)cc2)N2[C@H](c3ccccc3)[C@H](c3ccccc3)OC(=O)[C@H]2[C@@H]1C(=O)N1CCCCCCC1	0.296
CC(C)[C@@H](OCc1ccccc1)[C@H](C)C=NOC[C@@H](C)[C@H](OCc1ccccc1)C(C)C	-0.753
COc1ccc(O[C@H]2C=C[C@@H](c3ccccc3)O[C@@H]2COC(=O)N2CCCCC2)cc1	-0.433
CO[C@@H]1COC(=O)CC=C[C@@H](C)[C@H](OC)COC(=O)[C@H](COCc2ccccc2)NC(=O)CC=C[C@H]1C	-0.169
CO[C@@H]1COC(=O)[C@@H]2CCCN2C(=O)[C@@H](C)COC(=O)[C@H](COCc2ccccc2)NC(=O)CC=C[C@H]1C	-0.714
CC(=O)OC[C@H]1O[C@H](CCON=C(C)CCN2CCc3nc(-c4ccccc4)c(-c4ccccc4)cc3C2)C=C[C@@H]1OC(C)=O	1.15
CCCC[C@@H](O)C1=C(C)C[C@H]2C(=O)N(Cc3ccccc3)C(=O)[C@H]2[C@H]1CO	0.923
O=C1[C@H]2[C@H]3[C@H](O)[C@H](O)CC(=NO[C@@H]4O[C@H](CO)[C@@H](O)[C@H](O)[C@H]4O)[C@H]3CC[C@H]2C(=O)N1C1CCCCC1	-0.0288
COC(=O)C1=C(C)[C@@H](O)[C@@H](C)[C@H](c2c(OC)c(OC)c(C)c(OC)c2OC)O1	-0.485
COc1ccc(-c2ccc3c(n2)CCCN3CC(O)CN2CCCc3nc(C)c(C)cc32)cc1 (stereo not given)	1.7
CC(C)(C)OC(=O)CC[C@]1(C(=O)NCc2ccccc2)N=C(c2ccc(OCCCO)cc2)O[C@H]1c1ccccc1	0.949
CC(=O)OC[C@H]1O[C@H](C#CCCCc2ccccc2)C=C[C@@H]1OC(C)=O	-0.264
CS(=O)(=O)CCOC(=O)C1=CC(CCCO)=CC(c2cccs2)N(Cc2cccc(OC(F)(F)F)c2)C=C1C(=O)OCCS(C)(=O)=O (stereo not given)	1.64
NCCCCCNC(=O)[C@@H]1C[C@@H]2C(=O)N3CCC[C@H]3C(=O)N2[C@@H]1c1cccc(OCCO)c1	-0.269
CC(C)=C1C(=O)C(c2ccccc2)=C2CN3C(=O)N(CCc4ccccc4)C(=O)[C@]3(Cc3ccc(F)cc3)[C@H]21	1.27
